# Source: PubChem (National Center for Advancing Translational Sciences (NCATS))
# This is a sample that favours compounds with a hit; in the whole collection about 8% have one here.
# MARV entry inh = Marburg virus entry inhibition | 18,000 tested, 6.5% active | Marburg virus pseudotype entry/binding inhibition, cell-based | Potency, µM (top dose mostly 49.2 µM), actives largely listed as inhibitors
# LASV entry inh = inhibitors of Lassa virus binding or entry into cells. Lassa virus pseudotyped entry inhibition, cell-based qHTS. Potency, µM (top dose mostly 49.2 µM), most hits filed as inhibitors. 18,000 tested, 4.1% active
# Numbers stand for hits; - = inactive; ? = inconclusive; . = not tested or not shown; ! = not confirmed by another sample; [ ] = remark or other dose. The call rests on the fitted dose curve; tested in HEK293 cells.
SMILES,MARV entry inh,LASV entry inh
[O][C@H]1[C@@H](O)[C@@H](CO)O[C@@H](O[C@@H]2[C@@H]3OC[C@H]2O[C@H](O[C@@H]2[C@@H](O)[C@H](C[C@@H]4[C@@H]5OC[C@H]4O[CH][C@@H]5O)O[C@H](CO)[C@@H]2OS(=O)(=O)O)[C@@H]3OS(=O)(=O)O)[C@@H]1O,11µM,-
OCc1ccc(Cl)cc1Cl,-,-
CCN1C(=O)N(S(=O)(=O)c2ccc(C)cc2)C(c2ccccc2)C(C(=O)OC)=C1C (configuration not stated),-[8.59 µM],-[8.59 µM]
CCN1CCC(CC(=O)Nc2n[nH]c3nnc(-c4cccc(F)c4F)cc23)CC1,-,.
COC(=O)C1=C(C)N(CCC(C)O[Si](C)(C)C(C)(C)C)C(=O)N(C(C)=O)C1c1ccccc1 (configuration not stated),-[8.59 µM],-[8.59 µM]
CC(C(O)c1ccccc1)N(C)CCOC(c1ccccc1)c1ccccc1 (configuration not stated),8.91µM,14.1µM
COc1ccc([C@]23Cc4cc(OC)c(OC)cc4[C@H](O2)c2c(cc(C)n(Cc4ccccc4)c2=O)O3)cc1,-[8.59 µM],-[8.59 µM]
O=C(O)c1cc(N(Cc2ccccc2O)Cc2cc(O)ccc2O)ccc1O,20µM!,?
Cn1cnnc1Sc1c([N+](=O)[O-])ncn1C,-,-
O=C(Nc1cc(C(=O)Nc2ccc(S(=O)(=O)O)cc2S(=O)(=O)O)cc(C(=O)Nc2ccc(S(=O)(=O)O)cc2S(=O)(=O)O)c1)Nc1cc(C(=O)Nc2ccc(S(=O)(=O)O)cc2S(=O)(=O)O)cc(C(=O)Nc2ccc(S(=O)(=O)O)cc2S(=O)(=O)O)c1,-,-
O=C(O)c1ccccc1[O-].O=C(O)c1ccccc1[O-].[Zn+2],-,-
CCN1C(=O)[C@@H]2[C@H]3[C@H](O)[C@H](O)CC(=NO[C@@H](C)c4cn([C@H](CO)Cc5ccccc5)nn4)[C@@H]3CC[C@H]2C1=O,-[8.59 µM],.
CO[C@H]1C=CO[C@@]2(C)Oc3c(C)c(O)c4c(O)c(c(/C=N/N5CCN(C6CCCC6)CC5)c(O)c4c3C2=O)NC(=O)/C(C)=C\C=C[C@H](C)[C@H](O)[C@@H](C)[C@@H](O)[C@@H](C)[C@H](OC(C)=O)[C@@H]1C,-,?
[H+].[H+].[Hg+2].[O-]B([O-])[O-].[c-]1ccccc1,?,1µM
C[C@H]1C[C@@H](C)O[C@@]2(C1)C(=O)N(Cc1ccc(F)cc1)c1ccccc12,-[8.59 µM],-[8.59 µM]
O=C(OC1CNC(C#Cc2cc3ncnc(Nc4ccc5c(cnn5Cc5ccccc5)c4)c3s2)C1)N1CCOCC1 (configuration not stated),?,0.4µM
Cc1ccc(C(=O)N(Cc2cc3cccc(C)c3nc2N(C)C)CC2CCCO2)cc1 (configuration not stated),-,-
Cc1cccc(CNc2ncnc3ccc(-c4ccccc4CN(C)C)cc23)c1,10µM,?
O[C@H]1C[C@H](c2ccccc2)N(CC2CCCCC2)C[C@H]1n1cc(C2CC2)nn1,-,-
CN(C(=O)COc1nc2ccccc2s1)c1ccccc1,-,-
CC(=O)C[C@@H](c1ccccc1)c1c(O)c2ccccc2oc1=O,-,-
COc1cc2c(cc1OC)[C@@H]1O[C@](CCCCN3C(=O)c4ccccc4C3=O)(C2)Oc2c1c(=O)oc1ccccc21,-[8.59 µM],-[8.59 µM]
CC12C=C(C=Cc3ccc(Br)cc3)C(C)(C1)[C@H](c1ccc(Br)cc1)CC2=O (some centres not stated),-[8.59 µM],.
CCN1C(=NCC(C)C)NC(c2cccc(F)c2)C(C(=O)OC)=C1C (configuration not stated),-[8.59 µM],-[8.59 µM]
Cc1nc2ccccc2nc1CN1CCOc2ccc(C3(O)CCN(c4ccccc4F)CC3)cc2C1,-,?
SMILES,MARV entry inh,LASV entry inh
CC(=O)OC1(c2ccccc2)CCN(CCc2ccccc2)CC1,?,-
CN1C2CCC1CC(OC(c1ccccc1)c1ccc(Cl)cc1)C2 (configuration not stated),3.98µM,11.2µM
CC(C)c1ccc2c(N=Nc3ccc(S(N)(=O)=O)cc3)c(O)[nH]c2c1,?,-
Cn1ccc2c(-c3ccccc3Cl)cc3c(c21)C1CCC3C1 (configuration not stated),-,-
CCOC(=O)CN1C(=O)[C@@]2(CC(C)=CC[C@@H](COc3ccccc3)O2)c2c(Br)cccc21,-[8.59 µM],-[8.59 µM]
C[C@@H]1O[C@@H](O[C@@H]2C=C3CC[C@@H]4[C@H](CC[C@]5(C)[C@@H](c6ccc(=O)oc6)CC[C@]45O)[C@@]3(C)CC2)[C@H](O)[C@H](O)[C@H]1O,?,1µM
CS(=O)(=O)CCNCc1nc(-c2ccc3ncnc(Nc4ccc(F)c(Cl)c4)c3c2)cs1,?,-
CN(C)c1ccc(/C=C2/C(=O)Nc3ccccc32)cc1,8.9µM,?
CCCCN1CC(COCc2ccccc2)Oc2cccc(Oc3ccccc3)c2S1(=O)=O (configuration not stated),-,4µM
O=C1CCCC2=C1[C@H]1O[C@](CCCCN3C(=O)c4ccccc4C3=O)(Cc3ccccc31)O2,-[8.59 µM],-[8.59 µM]
C[C@@H]1C=CCC(=O)N[C@@H](c2ccc3ccccc3c2)[C@H](C)C=CCC(=O)N[C@@H]1c1ccc2ccccc2c1,?,-[8.59 µM]
CN1C2CCC1CC(OC(=O)C1CCC(C(=O)OC3CC4CCC(C3)N4C)(c3ccccc3)c3ccccc31)C2 (configuration not stated),6.31µM,?
CCCCCCN1C[C@@H](n2cc(C3CC3)nn2)[C@H](O)C[C@H]1c1ccc(C)cc1,-,.
OC(c1ccccc1)(c1ccccc1)C1CCNCC1,-,-
COc1cc2c(cc1OC)C(C)NCC2 (configuration not stated),-,-
Cc1ccc(OCC(O)C(C)NC(C)C)c2c1CCC2 (configuration not stated),12.6µM,?
C=CCN=C1N[C@H](c2ccc(Br)cc2)C(C(=O)OC)=C(C)N1Cc1ccccc1,-[8.59 µM],-[8.59 µM]
CC(C)(C)c1ccc([C@@H](O)CCCN2CCC(C(O)(c3ccccc3)c3ccccc3)CC2)cc1,?,6.3µM
CN1C[C@H](CNC(=O)OCc2ccccc2)C[C@@H]2c3cccc4c3c(cn4C)C[C@H]21,14µM!,?
CC(=O)OC1C[C@@]2(C)C(c3ccoc3)C[C@H]3O[C@@]32[C@@]2(C)C(=O)C(O)=C3C(C)(C)C(=O)C=C[C@]3(C)C12 (some centres not stated),2.51µM,?
CC[C@H](C)[C@@H]1O[C@]2(CC[C@@H]1C)C[C@H]1C[C@H](CC=C(C)[C@@H](O[C@@H]3C[C@H](OC)[C@H](O[C@@H]4C[C@H](OC)[C@H](O)[C@H](C)O4)[C@H](C)O3)[C@@H](C)C=CC=C3CO[C@@H]4[C@@H](O)C(C)=C[C@@H](C(=O)O1)[C@]34O)O2,?,-
COCCOC(=O)C1=C(C)NC(C)=C(C(=O)OC(C)C)[C@H]1c1cccc([N+](=O)[O-])c1,-,-
OC[C@H]1O[C@H](C#Cc2ccccc2)C=C[C@@H]1O,-[8.59 µM],-[8.59 µM]
CC1=C[C@@H](COCc2ccccc2)O[C@@]2(C1)C(=O)N(CC1CC1)c1ccccc12,-[8.59 µM],-[8.59 µM]
CO[C@@H]1[C@@H](O[C@@H]2O[C@H](C)[C@@H](O[C@H]3C[C@@](C)(O)[C@@H](OC(=O)CC(C)C)[C@H](C)O3)[C@H](N(C)C)[C@H]2O)[C@@H](CC=O)C[C@@H](C)C(=O)/C=C/C2OC2C[C@@H](C)OC(=O)C[C@H]1OC(C)=O (some centres not stated),13µM,?
SMILES,MARV entry inh,LASV entry inh
C[C@H]1CCCC=CC2C[C@H](O)C[C@@H]2[C@H](O)C=CC(=O)O1 (some centres not stated),35.5µM,?
CCCCCCCCCC=C[C@@H]1C[C@H]2C=CCO[P@@](=O)(O1)O2,-,-
COc1ccc(C=CC2=CC3(C)CC2(C)C(c2ccc(OC)cc2)CC3=O)cc1 (configuration not stated),-[8.59 µM],-[8.59 µM]
COc1cc(OC)c2c(-c3ccccc3)cc(=O)oc2c1C(CCN1CCOCC1)c1ccc2c(c1)OCO2 (configuration not stated),10µM,?
C=C1c2cccc(C(F)(F)F)c2O[C@H](C(=O)OCC)[C@@H]1CCC(C)C,-,-
COCOc1ccc(Br)cc1C(=O)C=Cc1ccc2c(c1)OCO2,-[8.59 µM],-[8.59 µM]
O[C@H](CCCN1CCN(c2ncc(F)cn2)CC1)c1ccc(F)cc1,-,-
COc1ccc2cc(CCC(C)=O)ccc2c1,-,-
CNc1ccc2oc(C[C@H]3O[C@]4(CC[C@H]3C)O[C@H]([C@H](C)C(=O)c3ccc[nH]3)[C@H](C)C[C@H]4C)nc2c1C(=O)O,4.5µM,3.5µM
